Screening results: PubChem, National Center for Advancing Translational Sciences (NCATS)
Only some compounds are listed: those with a hit (about 8.3% of all), similar ones and a draw of the others.
Lassa entry inh: blocks Lassa virus binding to or entry into cells; Potency, µM (series often up to 37.9 µM), most hits filed as inhibitors; 300,000 tested, 1.2% active; Lassa virus pseudotype entry inhibition, cell reporter; AID 540256; calls by dose curve; tested in HEK293 cells; further: nearly all actives have a fitted effect of over 50% in size
MARV entry inh: blocks Marburg virus binding to or entry into cells. 300,000 tested, 1.8% active. Marburg virus pseudotyped entry inhibition, cell reporter. AID 540276. Potency, µM (series often up to 37.8 µM), hits mostly inhibitors; calls by dose curve; tested in HEK293 cells
HCV inhibitor: blocks hepatitis C virus; Huh7.5.1 HCVcc-Cre infection, luciferase reporter, 44 h; Potency, µM (doses to about 41.8 µM), most hits filed as inhibitors; 340,000 tested, 3.4% active; AID 651820
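A cell-based infection assay in which seeded cells (1,000 per well) receive test compound after 4 h, are inoculated with HCVcc-Cre at approximately 0.5 moi, and are incubated 44 h before luminescence detection.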
FMDV inh: antivirals against foot and mouth disease virus | FMDV antiviral cell-based qHTS | Potency, µM (series often up to 57.9 µM), most hits filed as inhibitors | 410,000 tested, 1.2% active | AID 1159524; calls by dose curve; tested in HEK293T cells; further: read-out not given here; nearly all actives have a fitted effect of over 45% in size
HCMV inh: inhibitors of human cytomegalovirus; activity change, negative = inhibition, % at 57.5 µM; AID 1259415; HFF cells, HCMV-luciferase reporter, 72 h; stronger effect = lower value; 410,000 tested, 4.5% active; in the data active means activity change below about -60%; inconclusive means no clear call, values can overlap the other calls; inactive means above about -39%
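Screen run at 2 compound doses on HFFs infected with reporter HCMV, MOI 1 PFU/cell. Luciferase activity from cell lysates at 72 h post infection gave inhibition relative to buffer-only and Salinomycin wells.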
FBPA Giardia inh: blocks Giardia fructose-bisphosphate aldolase activity. purified Giardia FBPA. Potency, µM (doses to about 59.6 µM), usual class: inhibitors. 290,000 tested, 0.71% active; further: nearly all actives have a fitted effect of over 55% in size
Target sequence (A8B2U2 whole entry, looked up): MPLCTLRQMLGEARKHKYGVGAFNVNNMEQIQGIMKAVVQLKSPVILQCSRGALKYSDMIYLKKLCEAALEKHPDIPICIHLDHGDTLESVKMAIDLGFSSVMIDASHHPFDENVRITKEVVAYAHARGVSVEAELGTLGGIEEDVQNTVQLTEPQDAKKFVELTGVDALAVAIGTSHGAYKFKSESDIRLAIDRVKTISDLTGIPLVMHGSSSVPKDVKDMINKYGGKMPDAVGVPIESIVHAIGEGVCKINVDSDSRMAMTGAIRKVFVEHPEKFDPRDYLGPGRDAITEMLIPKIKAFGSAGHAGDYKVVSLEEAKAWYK
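40 nM FBPA preincubated 10 min at RT with compound (up to 57.5 uM final), then substrate plus GAPDH/TPI/NAD/arsenate coupling and diaphorase/resazurin added. Fluorescence read after 20 min at RT, 525/598 nm.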
HCV confirm: HCV inhibition, cherry-pick confirmation | shares compounds with HCV inhibitor | HCVcc-Cre infectious virus cell assay, luciferase, inhibition | Potency, µM (top dose mostly 41.8 µM), usual class: inhibitors | 640 tested, 78% active; further: nearly all actives have a fitted effect of over 80% in size
HCV cytotox: toxic to HCV host cells, flagging false HCV inhibitors; shares compounds with HCV inhibitor; HCV host cell line cytotoxicity counterscreen; Potency, µM (doses to about 41.8 µM), most hits filed as inhibitors; 640 tested, 22% active; AID 720576;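 further: 44 h compound exposure; nearly all actives have a fitted effect of over 55% in size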
Hits are given with their value; n = inactive; u = inconclusive; x = not tested or not shown; [ ] = another dose, or the depositor's remark. Unless noted, the call rests on the fitted dose curve; in most records, active means well fitted curve in the direction sought with a large enough effect; inconclusive means small, poorly fitted or top-dose-only effect, or another doubt; inactive means no such curve, though single readings can be large; an effect the other way counts as inactive or inconclusive.

SMILES	Lassa entry inh	MARV entry inh	HCV inhibitor	FMDV inh	HCMV inh	FBPA Giardia inh	HCV confirm	HCV cytotox
CCOc1ccc(C(C)=O)cc1COc1ccc(-n2cnnn2)cc1	n	n	2.82µM	n	n	n	0.315µM	n
COc1ccc(CC(=O)Nc2sc3c(c2C(=O)Nc2ccccc2)CCCCC3)cc1	n	x	x	n	u	x	x	x
Cc1cccc(NC(=O)c2cccc(N3CCCS3(=O)=O)c2)c1	u	x	x	n	n	x	x	x
CCOc1cc2[nH]c(=O)n(CCC(=O)N3CCN(c4ccccc4)CC3)c(=O)c2cc1OCC	n	x	x	n	n	x	x	x
CC(C)CNC(=S)N(CCN(C)C)Cc1cc2cc3c(cc2[nH]c1=O)OCO3	u	n	4.5µM	n	n	n	n	n
CC(=O)c1sc(NC(=O)CCS(=O)(=O)c2ccc(C)cc2)nc1C	n	u	2.82µM	n	n	x	u	u
Cc1ccc(C)c(NC(=S)NC(NC(=O)Cc2cccc3ccccc23)C(Cl)(Cl)Cl)c1 (centres undefined)	7.9µM	13µM	2.2µM	n	-98	n	11µM	31µM
CCOc1ccc(C(=O)C(CCC(CN(C)C)C(=O)c2ccc(OCC)cc2)CN(C)C)cc1 (centres undefined)	4.1µM	1µM	3.2µM	16µM	-99	n	7.9µM	7.9µM
CC(C)(C)n1nc(C2CC2)c(Br)c1NC(=O)c1ccc(Cl)cc1	x	x	x	x	n	x	x	x
Cn1c2ccccc2c(=O)c2ccc(C#Cc3ccc(N)cc3)cc21	x	x	6.3µM	n	u	n	22µM	n
COc1ccc([N+](=O)[O-])cc1NC(=O)CSc1ccc2ccccc2c1	n	n	u	n	u	n	13µM	u
COc1ccc(Br)cc1/C=C/C(=O)Nc1ccc(C)cc1	u	u	u	n	n	n	7.05µM	n
CC(C)c1ccccc1NC(=O)Cn1c(-c2ccccc2Cl)nc2ccccc21	n	n	2.5µM	n	n	n	u	n
CNc1oc(Cc2cccc3ccccc23)nc1C#N	n	n	n	n	n	n	x	x
CN1OC[C@@H]2CN(S(=O)(=O)c3cccc4ccccc34)[C@H](c3ccc(-c4ccccc4)cc3)C[C@@H]21	x	x	x	n	n	x	x	x
Cc1cc(N2CCN(c3ccccc3)CC2)nc2ccccc12	x	x	u	n	n	n	x	x
Cc1ccc(CN2C(=O)c3ccccc3CC2(C)C(=O)NC2CCCCC2)cc1 (centres undefined)	x	n	x	n	n	x	x	x
COc1cc(OC)c(NC(=O)c2cccc(F)c2)cc1Cl	u	n	u	n	n	n	u	n
COc1cc(OC)c(NC(=O)Nc2ccc(OC)c(OC)c2)cc1Cl	n	u	2.51µM	n	n	n	n	n
COc1cc(/C=C(/C#N)c2nc3ccccc3[nH]2)ccc1OCc1ccc(C(=O)O)o1	n	u	n	n	n	x	x	x
COC(=O)C1=C[C@@H](C(=O)OC)C2C3=C(C(=O)[C@]2(C)NC(=O)c2ccccc2)[C@H](C)n2c(=O)n(-c4ccccc4)c(=O)n2[C@@H]3C1 (some centres undefined)	x	x	x	x	x	n	x	x
COc1cc2nc(N(C)CCCNC(=O)[C@@H]3CCCO3)nc(N)c2cc1OC	x	x	x	x	x	n	x	x
CC1(C)c2ssc(=S)c2-c2ccccc2N1C(=O)CSC1=NCCS1	n	u	u	u	n	n	x	x
CC1C(=O)N(C)C(=O)c2nc[nH]c21 (centres undefined)	n	u	x	x	x	n	x	x
Cc1cc(=O)n2c(C(=O)Nc3ccc(C)c(Cl)c3)c(C(=O)Nc3ccccc3)sc2n1	u	n	x	n	n	x	x	x
SMILES	Lassa entry inh	MARV entry inh	HCV inhibitor	FMDV inh	HCMV inh	FBPA Giardia inh	HCV confirm	HCV cytotox
O=C(COc1ccccc1)NNc1c2ccccc2nc2ccccc12	u	11µM	1µM	25µM	-92	n	1.6µM	n
COc1ccc(NC(=O)N2CCCC3(CCN(C(C)=O)CC3)C2)cc1	x	x	x	n	x	n	x	x
CN(CC(=O)NCCc1ccc(S(N)(=O)=O)cc1)Cc1ccc(Cl)cc1Cl	n	u	7.1µM	u	-86	n	8.9µM	18µM
CCOC(=O)c1cccc(NC(=O)c2cc3sccc3n2C)c1	n	n	3.16µM	n	n	n	25µM	n
Cc1cc(Br)c(S(=O)(=O)NCc2ccncc2)cc1C	u	u	3.2µM	n	-82	n	2µM	6.3µM
COc1ccc(Cl)cc1NC(=O)C(OC)c1ccccc1 (centres undefined)	n	u	6.3µM	n	n	n	20µM	n
CCC(C)(C)NC(=O)C(c1cccc(OC)c1OC)N(CCC(C)C)C(=O)CCC(=O)Nc1cc(C)on1 (centres undefined)	n	u	n	n	n	n	x	x
